Test results from PubChem BioAssay (EPA / NIEHS).
The source made the active and inactive calls. How the source made its calls: active means hit-call score of the fitted dose curve at least 0.9, where 1 is the maximum; inactive means score below 0.9.

Assay: ATG_SREBP_CIS: Attagene CIS-FACTORIAL HepG2 Assay for human Sterol Regulatory Element Binding (SREBP) (AID 2282962)
Details: HepG2 Attagene cis-factorial SREBP reporter, mRNA; actives raise or lower the signal
Procedure: ATG_CIS is a cell-based, multiplexed-readout assay that uses HepG2, a human liver cell line, with measurements taken at 24 hours after chemical dosing in a 24-well plate.ATG_SREBP_CIS is one of 52 assay component(s) measured or calculated from the ATG_CIS assay. It is designed to make measurements of mRNA induction, a form of inducible reporter, as detected with fluorescence intensity signals by Reverse transcription polymerase chain reaction (RT-PCR) and Capillary electrophoresis technology.Data from the assay component ATG_SREBP_CIS was analyzed into 1 assay endpoint. This assay endpoint, ATG_SREBP_CIS, was analyzed with bidirectional fitting relative to DMSO as the negative control and baseline of activity. Using a type of inducible reporter, measures of mRNA for gain or loss-of-signal activity can be used to understand the reporter gene at the transcription factor-level as they relate to the gene SREBF1. Furthermore, this assay endpoint can be referred to as a primary readout, because this assay has produced multiple assay endpoints where this one serves a reporter gene function. To generalize the intended target to other relatable targets, this assay endpoint is annotated to the dna binding intended target family, where the subfamily is basic helix-loop-helix leucine zipper.
Human liver HepG2 cells are transiently transfected with multiple reporter transcription units (MRTUs) in 6-well plates using FuGene 6 reagent (Roche; 3 ml FuGene/1 mg DNA). The MRTU constructs are regulated by a cis-regulating element (promoter). […] A major difference between the CIS and TRANS system is that in CIS activities of endogenous TFs are measured, whereas the TRANS assay evaluates changes in activities of exogenous, chimeric NR-Gal4 proteins. […] At the end of 24 hour incubation, total RNA was isolated using TriZol reagent (Invitrogen). The isolated RNA is then reverse-transcribed using oligo(dT) primer and Mo-MLV reverse transcriptase (Invitrogen) with DNAse I (Ambion) treatment for 30 min. The one-tenth of the produced cDNA was amplified by PCR using Taq DNA polymerase (Invitrogen) and two reporter sequence-specific primers. The PCR products were fluorescently labeled by primer extension with 6-arboxyfluorescein (6-FAM) 5'-labeled reporter sequence-specific primer (2 min at 95 C, 20 s at 68 C and 10 min at 72 C) and these products were digested with 5U of HpaI (New England Biolabs) for 2h at 37 C. The fragments were purified using Qiaquick PCR columns (Qiagen), analyzed on an ABI 3130xL genetic analyzer (Applied Biosystems) with peak positions identified by using a set of X-rhodamine (ROX)-labeled MapMarker1000 molecular weight standards (BioVentures). The raw capillary electrophoresis data was processed using Attagraph software (Attagene).

Compound | outcome | AC50
O=C(Nc1ccc2c(c1)Cc1ccccc1-2)C(F)(F)F | inactive | 
O=[N+]([O-])c1cccc(Cl)c1 | inactive | 
COc1cccc(OC)c1O | inactive | 
CCCCCC(=O)CC | inactive | 
CC1(C)C2=CCCC(C)(C)[C@]23CC[C@H]1C3 |  | 53.2 µM (active)
Nc1ccc2c(O)cc(S(=O)(=O)O)cc2c1 | inactive | 
CCCCCCC(C)Nc1ccc(Nc2ccccc2)cc1 (stereo not given) | inactive | 
CCOC(=O)[C@@H](C)Oc1ccc(Oc2nc3ccc(Cl)cc3o2)cc1 | inactive | 
C1=CC2C3C=CC(C3)C2C1 (stereo not given) | inactive | 
O=c1c(O)c(-c2ccc(O)cc2)oc2cc(O)cc(O)c12 | inactive | 
Nc1c(S(=O)(=O)O)cc(Br)c2c1C(=O)c1ccccc1C2=O | inactive | 
CCCCCCOCCOCCO | inactive | 
C=CC(=O)OCCC#N |  | 76.4 µM (active)
Cc1cccc(Nc2ccccc2)c1 |  | 100 µM (active)
CC(C)(C)CC(C)(C)c1ccc(OCCOCC[N+](C)(C)Cc2ccccc2)cc1 |  | 8.35 µM (active)
CC(=O)O[C@@H]1CC2CCC1(C)C2(C)C (stereo not given in full) | inactive | 
C=Cc1ccc(C(C)(C)C)cc1 | inactive | 
CCCC(=O)OC(C)(C)Cc1ccccc1 | inactive | 
Cc1[nH]c(=O)c(C#N)cc1-c1ccncc1 | inactive | 
CC(=O)C1(C)CC2=C(CCCC2(C)C)CC1C (stereo not given) |  | 85.8 µM (active)

Compound | outcome | AC50
CCCCCCCCc1ccc(S(=O)(=O)O)cc1 |  | 159 µM (active)
CCCCCCC(C)(C)S | inactive | 
CCCCCC(C)=O | inactive | 
C[Si](C)(C)O[Si](C)(C)C | inactive | 
Cc1cc(S(=O)(=O)O)ccc1N=Nc1c(O)ccc2ccccc12 | inactive | 
O=C(O)COCC(=O)O | inactive | 
CN(c1nccc(=O)[nH]1)C1CCN(c2nc3ccccc3n2Cc2ccc(F)cc2)CC1 | inactive | 
c1ccc(CCc2ccccc2)cc1 | inactive | 
CC(=O)Nc1ccc(C(=O)CCl)cc1 |  | 8.67 µM (active)
CCCCCCCC(=O)OCCCCCC | inactive | 
CC(C)NCC(O)COc1ccc(CC(N)=O)cc1 (stereo not given) | inactive | 
CCCCCCC(CO)CCCC (stereo not given) | inactive | 
Clc1cc(Cl)c(-c2c(Cl)c(Cl)cc(Cl)c2Cl)cc1Cl |  | 50 µM (active)
C=C1C[C@]23C[C@@]1(O)CC[C@H]2[C@@]12C=C[C@H](O)[C@@](C)(C(=O)O1)[C@H]2[C@@H]3C(=O)O | inactive | 
NCCNc1cccc2ccccc12 |  | 35.6 µM (active)
CS(=O)(=O)c1ccc(Cl)cc1 | inactive | 
CC(C)(C)c1ccc(C(=O)O)cc1 | inactive | 
Oc1c(Cl)cc(Cl)c(Cl)c1Cc1c(O)c(Cl)cc(Cl)c1Cl | inactive | 
C1CCOC1 | inactive | 
CCCCOCC | inactive | 
